What follows are sequences tested against EIF1 (assay: pooled miR-30 sensor sort-seq; sequence = guide strand). Details: shRNA.
With TTGGACAGTAGTAAGGGTCTTC the sensor-assay potency score (higher = more potent) was 0.328.
Work on TCTTTTTATCGTAATCATCAGC yielded a sensor-assay potency score (higher = more potent) of -0.92.
TCAATTACAGTACCATTGCAGG was tested, and the sensor-assay potency score (higher = more potent) was -1.4.
AAACTTTTTCTTAAACGCCTTC gave a sensor-assay potency score (higher = more potent) of -0.311.
Work on TGTAGCTGAATTACTTCTCCAT yielded a sensor-assay potency score (higher = more potent) of 0.149.
TAGTAAGGGTCTTCCTGCCGTT gave a sensor-assay potency score (higher = more potent) of -0.658.
With TTATATGGATATAATCCTCAGT the sensor-assay potency score (higher = more potent) was -0.502.

The sequences below were run against EIF2B2 in the same assay as above. Details: shRNA.
Sequence ATCCTCTCTGACAACTCCGAGC has a sensor-assay potency score (higher = more potent) of -1.34.
TATGTTTAACACACTACTGAAC showed a sensor-assay potency score (higher = more potent) of -1.15.
With TTTAACACACTACTGAACCAGA the sensor-assay potency score (higher = more potent) was -0.372.
TATGAAATGAGTCTTCTTCATT showed a sensor-assay potency score (higher = more potent) of -1.13.
ATAATCTTGAGCACTCTCCGCA showed a sensor-assay potency score (higher = more potent) of 0.402.
With TTGACTCTTGACATAACGGCAA the sensor-assay potency score (higher = more potent) was -0.00739.
For TAACACACTACTGAACCAGAAA, the sensor-assay potency score (higher = more potent) was -0.956.
For TAGAGTTCACTCATCAGGCGGT, the sensor-assay potency score (higher = more potent) was 0.258.
Work on TGACTCTTGACATAACGGCAAA yielded a sensor-assay potency score (higher = more potent) of -1.53.
With TAATCTTGAGCACTCTCCGCAC the sensor-assay potency score (higher = more potent) was -0.531.
For TTATGTTTAACACACTACTGAA, the sensor-assay potency score (higher = more potent) was -0.666.
Work on TCTCTGACAACTCCGAGCCCTT yielded a sensor-assay potency score (higher = more potent) of -1.5.

What follows are sequences tested against EIF3K in the same assay as above. Details: shRNA.
In the case of TTGATGTGCCTGGTCGATCATG, the sensor-assay potency score (higher = more potent) was -1.46.
TGATGCTGGACACACTGTCAAA was tested, and the sensor-assay potency score (higher = more potent) was -1.61.
Sequence ATCTTCTCCACAATGTTCTTGG has a sensor-assay potency score (higher = more potent) of -0.584.
TAAACTTTCGGACAGAGTCTTC showed a sensor-assay potency score (higher = more potent) of -0.691.
TTGGCTACAGATGAAGATCTGC gave a sensor-assay potency score (higher = more potent) of 0.0721.
For TACAGATGAAGATCTGCCCCGA, the sensor-assay potency score (higher = more potent) was 0.0464.
With TTCTCCACAATGTTCTTGGGTT the sensor-assay potency score (higher = more potent) was -0.486.
TATACCTTCCAAGAGGTCCATG was tested, and the sensor-assay potency score (higher = more potent) was -1.12.
TACCCTTGAGCAACTTGCCCAC was tested, and the sensor-assay potency score (higher = more potent) was -0.487.
TATTTGCTCATCCACACCTTTA showed a sensor-assay potency score (higher = more potent) of -1.23.
TTCTTGATGTGCCTGGTCGATC showed a sensor-assay potency score (higher = more potent) of -1.05.
With TTGCACAGGGTGAAGTCTGTGT the sensor-assay potency score (higher = more potent) was -0.115.

What follows are sequences tested against EIF3M in the same assay as above. Details: shRNA.
For TTAACAACTGCAGTCTCAGAGA, the sensor-assay potency score (higher = more potent) was -0.725.
TTTTCTAACTTGATCCAGCTCA showed a sensor-assay potency score (higher = more potent) of -0.0518.
TTGCTTAACAACTGCAGTCTCA showed a sensor-assay potency score (higher = more potent) of -0.8.
TAAAGTAGTCTTAAAAGGGTGT was tested, and the sensor-assay potency score (higher = more potent) was 0.205.
TTGTCCTCTGTGTAACTTCCGA gave a sensor-assay potency score (higher = more potent) of -0.798.
In the case of TACAGGAGTATTCTTATCCATC, the sensor-assay potency score (higher = more potent) was -1.23.
Work on TTCAACATCTTTATCATCCTCC yielded a sensor-assay potency score (higher = more potent) of 0.759.
AACATCTTTATCATCCTCCTTC showed a sensor-assay potency score (higher = more potent) of 0.329.
Sequence AACATCATCAGCTCCAATCTGA has a sensor-assay potency score (higher = more potent) of 0.0943.

From the OligoGym collection
Note: reference of the scale not given here.
